Assay outcomes: PubChem, National Center for Advancing Translational Sciences (NCATS)
Mito fusion yeast: blocks mitochondrial division or promotes mitochondrial fusion. S. cerevisiae fusion-defective mutant growth rescue, CellTiterGlo 48 h. Potency, µM (titrated, usually from 46.1 µM), without a hit: top-dose growth rescue (activation), usual class: activators. 320,000 tested, 0.23% active; further: potency means the concentration at half of the fitted maximal effect; % of control where 0% means no effect; nearly all actives have a fitted effect of over 45% in size
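Yeast fusion mutant, YPEG (non-fermentable carbon), compound, 48 h at 37C non-permissive; CellTiterGlo added, 10 min RT, luminescence read. Rescued growth = division inhibition.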
MBNL1-CUG inh: MBNL1-poly(CUG) RNA binding inhibition; Q9NR56; 280,000 tested, 0.036% active; Potency, µM (top dose mostly 57.5 µM), without a hit: at the highest dose activity change, negative = inhibition, most hits filed as inhibitors; AID 2675; TR-FRET MBNL1-His/biotin-(CUG)12 binding, 665/545 ratio; active means well fitted inhibition curve with a large enough effect in the signal ratio, with a control signal flat, not every such curve was filed as active; inconclusive means small, poorly fitted or top-dose-only effect, or effect the other way, or a change in a side signal; inactive means no such curve, though single readings can be large or run the other way; the % refers to the signal ratio; further: potency means the concentration at half of the fitted maximal effect; on the % scale 0 is the no-effect control and ±100 the full control effect
Target sequence (Q9NR56 whole entry, looked up): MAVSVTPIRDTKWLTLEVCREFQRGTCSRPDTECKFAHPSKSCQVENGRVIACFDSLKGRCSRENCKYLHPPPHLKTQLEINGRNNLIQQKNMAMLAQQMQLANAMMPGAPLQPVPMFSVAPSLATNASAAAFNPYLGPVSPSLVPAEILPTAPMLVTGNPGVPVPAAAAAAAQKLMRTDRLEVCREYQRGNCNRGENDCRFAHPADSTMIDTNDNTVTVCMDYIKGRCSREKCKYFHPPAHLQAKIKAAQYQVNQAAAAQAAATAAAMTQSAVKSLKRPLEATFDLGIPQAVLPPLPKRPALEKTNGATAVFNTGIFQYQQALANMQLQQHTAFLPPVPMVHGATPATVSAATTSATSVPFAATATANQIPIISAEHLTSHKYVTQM
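Ratiometric TR-FRET (665 over 545 nm, excitation 340 nm) tracks disruption of MBNL1-His/biotin-(CUG)12 complex after 60 min at room temperature, with compounds at 92 nM to 58 uM final.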
GRP78 ERSR act: induces the endoplasmic reticulum stress response in human glioma cells | U87-MG GRP78 promoter luciferase reporter, 16 h | Potency, µM, without a hit: top-dose activation, hits mostly activators | 420,000 tested, 0.02% active; further: potency means the concentration at half of the fitted maximal effect; series mostly up to about 76 µM; % of control where 0% means no effect; nearly all actives have a fitted effect of over 35% in size
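Stably transfected U87-MG human glioma cells carrying a GRP78-based luminescent sensor were seeded at 1000 cells/well, pin-dosed with compounds and incubated 16 h. Luciferase reagent was then added, and end-point luminescence was read after 10 min at room temperature.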
A-T KAP1 phos: candidate therapy for ataxia-telangiectasia. F2112 A-T fibroblasts, KAP-1 phosphorylation AlphaLISA; neocarzinostatin DNA damage 30 min before lysis. Potency, µM (titrated, usually from 57.5 µM), without a hit: top-dose activation, actives largely listed as activators. 320,000 tested, 0.19% active. AID 485349; further: potency means the concentration at half of the fitted maximal effect; % of control where 0% means no effect; nearly all actives have a fitted effect of over 45% in size
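hTERT-immortalized A-T patient fibroblasts (F2112), 500 cells/well in OPTI-MEM, 1% FBS, got compounds for 60 min, then NCS for 30 min at 37C. Lysates were then assayed for phospho-KAP-1 by AlphaLISA (anti-pKAP1 donor, anti-KAP1 acceptor beads), 6 hr at 25C.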
TCR activator: activators of T cell receptors. primary human leukocytes, anti-CD3, IL-2 HTRF, 48 h. Potency, µM (highest dose often 9.22 µM), without a hit: top-dose activation of IL-2 secretion, most hits filed as activators. 330,000 tested, under 10 active. AID 504894; further: % of control where 0% means no effect
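Primary human leukocytes receive a-CD3 beads and test compound and are incubated 48 hr. Secreted IL-2 is then assayed by HTRF, measuring 665nm acceptor emission after 320nm excitation of the europium donor.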
ClpP mod: qHTS Assay for Activators of ClpP | ATP-dependent Clp protease proteolytic subunit (Bacillus subtilis (strain 168)), P80244 | purified B. subtilis ClpP, FRET peptide cleavage, 20 min | Potency, µM (titrated, usually from 57.5 µM), for the others: at the top dose activity change, negative = active | 340,000 tested, 1.9% active | AID 651965, 2013; active means well fitted falling curve with a large enough effect; inconclusive means small, poorly fitted or top-dose-only effect; inactive means no such curve, though single readings can be large or run the other way; further: potency means the concentration at half of the fitted maximal effect; the source files actives as falling curves though it sought activators and does not explain the sign; nearly all actives have a fitted effect of over 65% in size
Target sequence (P80244 whole entry, looked up): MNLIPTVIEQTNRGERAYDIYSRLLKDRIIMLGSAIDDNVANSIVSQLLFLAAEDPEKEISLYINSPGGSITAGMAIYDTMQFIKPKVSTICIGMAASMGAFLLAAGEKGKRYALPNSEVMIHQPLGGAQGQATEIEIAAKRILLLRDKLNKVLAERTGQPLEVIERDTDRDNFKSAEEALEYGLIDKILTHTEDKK
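ClpP 10 microg/mL final, pH 8 Tris/KCl buffer with BSA, glycerol, Tween-20; compound pinned in; FRET-FV substrate; RT 20 min; Ex320/Em430; ΔFRET vs ADEP 5.8 microM, DMSO, no enzyme.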
Numbers without * were called inactive; [ ] = another dose, or the depositor's remark. Only some compounds are listed: those with a hit (about 1.8% of all), similar ones and a draw of the others. Unless noted, the call rests on the fitted dose curve; in most records, active means well fitted curve in the direction sought with a large enough effect; inconclusive means small, poorly fitted or top-dose-only effect, or another doubt; inactive means no such curve, though single readings can be large; an effect the other way counts as inactive or inconclusive.

How did COc1cccc(/C=C2\SC(=S)N(C(C(=O)O)c3ccccc3)C2=O)c1OC (stereo unspecified) do in these assays?
Mito fusion yeast: 1.8%; MBNL1-CUG inh: 6.7%; GRP78 ERSR act: -6.5%; A-T KAP1 phos: -9.8%; TCR activator: 2.4%

What do the screens show for `Cc1nc2c(C(=O)NCCc3ccc(Cl)cc3)cnn2c(C)c1Cc1ccc(F)cc1`?
GRP78 ERSR act: -5.1%; ClpP mod: 25.1µM*

What do the screens show for `CC1(C)CC2CC(C)(CN2C(=O)COC(=O)c2ccc(Cl)cc2N)C1` (stereo unspecified)?
Mito fusion yeast: -8.4%; MBNL1-CUG inh: 9.6%; GRP78 ERSR act: 0.6%; A-T KAP1 phos: 0.7%; TCR activator: 0.2%; ClpP mod: 28.2µM*

Results for COc1cc2nc(C)sc2cc1SC ?
Mito fusion yeast: -3.8%; MBNL1-CUG inh: 20.3%; GRP78 ERSR act: -5.3%; A-T KAP1 phos: 39.8µM*; ClpP mod: -15.7%

How did COC(=O)Cn1ncc2c3ccccc3n(C)c2c1=O do in these assays?
Mito fusion yeast: -1.9%; MBNL1-CUG inh: -5.3%; GRP78 ERSR act: -0.2%; A-T KAP1 phos: -5.1%; TCR activator: -5.7%; ClpP mod: 14.1µM*

Results for CCNc1ncc2nc(-c3ccc(F)cc3)c(=O)n(Cc3ccc(F)cc3)c2n1 ?
GRP78 ERSR act: -0.3%

Results for COc1cccc2c(Cl)c(CC=C(Cl)Cl)c(C)nc12 ?
Mito fusion yeast: -8.3%; MBNL1-CUG inh: 6.4%; GRP78 ERSR act: -0.9%; A-T KAP1 phos: 3.2%; TCR activator: -1.2%; ClpP mod: 10µM*

How did COc1ccc(N2CCN(C(c3ccccc3OC)c3nnnn3C3CCCC3)CC2)cc1 (stereo unspecified) do in these assays?
Mito fusion yeast: -17.2%; MBNL1-CUG inh: 6.9%; GRP78 ERSR act: -4.9%; A-T KAP1 phos: 0.8%; TCR activator: -1.7%; ClpP mod: -3.8%

Results for COC(=O)c1cccc(NC(=O)c2cccnc2)c1 ?
Mito fusion yeast: 2.5%; MBNL1-CUG inh: 5.3%; GRP78 ERSR act: -0.9%; A-T KAP1 phos: -6.0%; TCR activator: 4.9%; ClpP mod: 14.1µM*

What do the screens show for `Cc1ccc(S(=O)(=O)c2c(N)n(/N=C/c3ccco3)c3nc4ccccc4nc23)cc1C`?
Mito fusion yeast: inconclusive; MBNL1-CUG inh: 7.1%; GRP78 ERSR act: 0.0%; A-T KAP1 phos: 7.2%; TCR activator: 4.6%; ClpP mod: 14.1µM*

Results for O=C(NCc1nnc2n1CCN(Cc1ccc(C(F)(F)F)cc1)CC2)c1ccccn1 ?
GRP78 ERSR act: -3.8%

Results for CC(=O)Nc1cccc2ccc(O)cc12 ?
GRP78 ERSR act: -1.9%; TCR activator: 11.8%

How did C=C1CCC2C(C)(C)[C@H](O)CC[C@@]2(C)[C@@H]1COc1cc(=O)oc2ccccc12 (stereo partly specified) do in these assays?
Mito fusion yeast: 14.1µM*; MBNL1-CUG inh: 1.8%; GRP78 ERSR act: -6.1%; A-T KAP1 phos: 4.4%; TCR activator: 4.1%; ClpP mod: -22.5%

What do the screens show for `CC(=O)N(CCc1ccccc1C)Cc1cc2cc3c(cc2[nH]c1=O)OCO3`?
Mito fusion yeast: -3.2%; MBNL1-CUG inh: -7.8%; GRP78 ERSR act: -0.8%; A-T KAP1 phos: 0.3%; TCR activator: 5.3%; ClpP mod: 28.2µM*

Results for COCC1CCCN(Cc2ccc3c(c2)CN(C(=O)c2sc(C)nc2C)CCO3)C1 (stereo unspecified) ?
GRP78 ERSR act: -4.4%

Results for COc1ccc(-c2cc(C)cc3c2OC(CNC(=O)/C=C/c2ccncc2)C3)nn1 (stereo unspecified) ?
GRP78 ERSR act: -2.1%

How did O=C(CCN1C(=O)c2ccccc2S1(=O)=O)NCc1ccco1 do in these assays?
Mito fusion yeast: -2.9%; MBNL1-CUG inh: -12.5%; GRP78 ERSR act: -1.1%; A-T KAP1 phos: -9.6%; TCR activator: 2.9%; ClpP mod: 0.9%

How did Cn1c(C(=O)NCc2cccs2)cc2oc3ccccc3c21 do in these assays?
Mito fusion yeast: 1.1%; MBNL1-CUG inh: -11.4%; GRP78 ERSR act: -1.9%; A-T KAP1 phos: 15.4%; TCR activator: -1.6%; ClpP mod: 31.6µM*

How did C1=Nc2ccccc2/C1=C/c1c[nH]c2ccccc12 do in these assays?
GRP78 ERSR act: 3.9%; ClpP mod: -16.5%

What do the screens show for `O=C(O)CC(NC(=O)C12CC3CC(CC(C3)C1)C2)c1cc([N+](=O)[O-])ccc1Cl` (stereo unspecified)?
Mito fusion yeast: 3.55µM*; MBNL1-CUG inh: inconclusive; GRP78 ERSR act: -4.0%; A-T KAP1 phos: -2.8%; TCR activator: -2.5%; ClpP mod: -1.9%

What do the screens show for `COc1cc(NC(=O)COC(=O)[C@@H]2CCCN2S(=O)(=O)c2ccc(Cl)cc2)cc(OC)c1OC`?
Mito fusion yeast: 1.2%; MBNL1-CUG inh: 10.8%; GRP78 ERSR act: 0.1%; A-T KAP1 phos: -8.3%; TCR activator: -3.0%; ClpP mod: -0.9%

Results for COC(=O)c1cc(=O)nc2sc(-c3ccc(F)cc3)nn12 ?
Mito fusion yeast: 0.3%; MBNL1-CUG inh: inconclusive; GRP78 ERSR act: -4.3%; A-T KAP1 phos: -5.9%; TCR activator: -7.1%; ClpP mod: 28.2µM*

How did Cn1c2ccccc2c2cnn(CC(=O)O)c(=O)c21 do in these assays?
Mito fusion yeast: -0.7%; MBNL1-CUG inh: -17.4%; GRP78 ERSR act: -2.0%; A-T KAP1 phos: 0.5%; TCR activator: 3.0%; ClpP mod: 31.6µM*

Results for Cc1oc(-c2ccccc2NC(=O)C2CCC2)nc1CNC(=O)c1ccc(C#CC(C)(C)O)cc1 ?
GRP78 ERSR act: -7.4%

Results for O=C(NCCc1ccccn1)C1CC12CCN(C(=O)c1c(F)cccc1Cl)CC2 (stereo unspecified) ?
GRP78 ERSR act: -3.0%

What do the screens show for `COc1ccc(-n2c(SCC(=O)Nc3ncc(Cl)cc3Cl)nc3ccccc32)cc1`?
Mito fusion yeast: 2.8%; MBNL1-CUG inh: 3.6%; A-T KAP1 phos: 3.3%

What do the screens show for `C[N+](C)(CCCCCI)c1ccc(/C=C/c2nc3ccccc3s2)cc1`?
GRP78 ERSR act: -7.7%; ClpP mod: 1.9%
